A selection: hits, their analogues and other compounds. The true share with any hit is near 6.2%.
HCMV inh: human cytomegalovirus inhibition. 410,000 tested, 4.5% active. HFF cells, HCMV-luciferase reporter, 72 h; stronger effect = lower value. AID 1259415. activity change, negative = inhibition, % at 57.5 µM; in the data active = activity change below about -60%; inconclusive = no clear call, values can overlap the other calls; inactive = above about -39%
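Luciferase read-out from HCMV-luciferase-infected HFFs (MOI 1 PFU/cell) 72 h post infection at 37C; compounds added after 16 h cell attachment; activity normalized between buffer-only basal and Salinomycin (10uM) inhibitor controls.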
FMDV inh: blocks foot and mouth disease virus; FMDV antiviral cell-based qHTS; Potency, µM (titrated, usually from 57.9 µM), most hits filed as inhibitors; 410,000 tested, 1.2% active; AID 1159524; calls by dose curve; tested in HEK293T cells; note: read-out not given here; nearly all actives have a fitted effect of over 45% in size
LASV entry inh: inhibitors of Lassa virus binding or cell entry; Potency, µM (highest dose often 37.9 µM), most hits filed as inhibitors; Lassa virus pseudotype entry inhibition, cell reporter; 300,000 tested, 1.2% active; calls by dose curve; tested in HEK293 cells; note: nearly all actives have a fitted effect of over 50% in size
MARV entry inh: blocks Marburg virus binding to or entry into cells; Potency, µM (series often up to 37.8 µM), usual class: inhibitors; Marburg virus pseudotyped entry inhibition, cell reporter; AID 540276; 300,000 tested, 1.8% active; calls by dose curve; tested in HEK293 cells
Numbers stand for hits; i = inactive; ? = inconclusive; nt = not tested or not shown.

SMILES	HCMV inh	FMDV inh	LASV entry inh	MARV entry inh
CCN(CCNC(=O)C1CCN(Cc2nc(-c3cccc(Cl)c3)oc2C)CC1)c1ccccc1	i	40µM	?	?
Cc1noc2ncnc(Sc3c(Cl)cccc3Cl)c12	i	?	i	?
COc1ccc(C(CCNCc2ccc(OC(C)C)cc2)C(C)C)cc1 (stereo unspecified)	-79	?	?	?
COc1cc(NC(=O)c2cc([N+](=O)[O-])ccc2NC(=O)CN2CCN(c3ccccn3)CC2)cc(OC)c1	i	i	?	8.9µM
CS(=O)(=O)N1CCc2cc(C(=O)Nc3ccc(Cl)c(C(F)(F)F)c3)ccc21	-70.7	i	?	?
Cc1ccc(-n2cc(CNCCCn3cccn3)c(-c3cccc(C)c3)n2)cc1	i	i	?	?
CCOc1ccc(C2NC(=O)c3n[nH]c(C)c32)cc1 (stereo unspecified)	i	i	nt	nt
CCC(C)(C)n1nnnc1C(c1cccnc1)N1CCN(c2cccc(C(F)(F)F)c2)CC1 (stereo unspecified)	i	i	?	13µM
C/C(=N\NC(N)=S)c1ccc(Cl)s1	-67	i	i	i
Nc1cccc2c1C(=O)N(CCOc1ccccc1F)C2=O	i	i	2.8µM	?
COc1cc(/C=C/C(=O)O)cc(S(=O)(=O)Nc2cc(C(F)(F)F)ccc2N2CCOCC2)c1OC	i	i	i	i
CCOc1ccc(NC(=O)CN(c2ccccc2OCC)S(=O)(=O)c2ccccc2)cc1	i	i	?	nt
COc1ccc(CCNC(=O)CSc2ccc(-c3ccccc3)nn2)cc1	nt	nt	i	i
O=C(Nc1cccc([N+](=O)[O-])c1)c1cc2ccccc2cc1O	-101	i	nt	nt
Cc1cccc(C)c1NC(=O)c1ccc([N+](=O)[O-])s1	?	i	i	i
Cc1nn(CC(=O)NCc2ccccc2Br)c(=O)c2cc3occc3n12	i	i	nt	i
COc1ccc2[nH]c(C(=O)N/N=C/c3ccc(O)cc3O)cc2c1	-90	i	nt	nt
CC(Nc1nc(-c2ccc(F)cc2)cs1)c1nc2cc(Cl)c(N3CCCCC3)cc2n1CCCO (stereo unspecified)	-65	i	nt	nt
COc1cc(OC)c(C(=O)OCC(=O)NC23CC4CC(CC(C4)C2)C3)cc1OC	i	i	i	i
Cc1ccc2c(CC(=O)OCc3nc(N)nc(Nc4ccccc4C)n3)coc2c1	i	i	i	15µM
O=C(Nc1ccc2c(c1)CCCN2C(=O)c1ccco1)c1cc([N+](=O)[O-])ccc1Cl	i	?	2.5µM	?
O=[N+]([O-])c1cc2c(cc1/C=N/Nc1nc(Nc3ccccc3)nc(N3CCCCC3)n1)OCO2	-75	i	i	i
O=C(CCc1ccccc1)NNC(=S)NC(=O)c1ccccc1	-101	nt	i	?
CC(=O)OC1COC(n2ccc3cc([N+](=O)[O-])ccc32)C(OC(C)=O)C1OC(C)=O (stereo unspecified)	i	i	i	i
O=C(NCCCN1CCCC1=O)c1ccc2c(=O)n(Cc3ccco3)c(=S)[nH]c2c1	i	?	i	?
SMILES	HCMV inh	FMDV inh	LASV entry inh	MARV entry inh
O=C(O)c1ccc(/C=C(\c2nc3ccccc3[nH]2)c2nc3ccccc3s2)cc1	i	i	i	?
O=C(Cn1nnc2ccccc21)NC1CCCCC1	i	i	i	i
O=C(N/N=C/c1ccccn1)c1cc(-c2ccc(Cl)cc2)nc2ccccc12	i	?	?	?
O=C(O)c1ccc2c(c1)C(=O)N([C@H](Cc1cccc3ccccc13)C(=O)O)C2=O	i	i	nt	nt
Cc1nnc(SCC(=O)c2cc(C)n(-c3ccc4c(c3)OCO4)c2C)s1	-65.7	nt	i	?
Cc1cc(-c2csc(N)n2)c(C)n1CCC(C)C	?	22µM	i	i
CCCCOC(=O)Cn1c(-c2ccccc2)nc2ccccc2c1=O	-76	i	i	i
COc1ccc(C(=O)C2CCCN(Cc3cccn3-c3ccccn3)C2)c(OC)c1 (stereo unspecified)	-66.7	?	?	?
Cc1nonc1NC(=O)OCCN1CCOC1=O	i	i	i	i
O=C(Cc1ccccc1)NCC(=O)OCc1ccccc1F	i	?	i	i
Cn1ccsc1=NC(=O)c1ccc([N+](=O)[O-])o1	-91	i	nt	nt
CC1=C(C(=O)OCc2ccccc2)C(c2ccc(N(C)C)cc2)NC(=O)N1 (stereo unspecified)	i	nt	?	i
CCOc1ccc(N(CC(=O)NCc2cccs2)S(=O)(=O)c2c(C)noc2C)cc1	-60	i	nt	i
COc1ccc(N(C(=O)CCl)C(C(=O)NCCc2ccccc2)c2cccs2)cc1 (stereo unspecified)	-100	16µM	?	?
